{"source": "PubChem BioAssay", "note": "The source made the active and inactive calls.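 Rule for the calls: active = fluorescence ratio normalized to control raised more than 50% in primary screen plus both repeat runs; inactive = the rest.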", "data": [{"system": "TRPC4 beta (transient receptor potential cation channel C4), mouse", "experiment": "TRPC4 cation channel opening, retest – cell-based, Fluo4 calcium, HEK293 TRPC4beta/mu-opioid, duplicates, 10 µM, confirmation (AID 2426);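 for activation: percent rise of integrated ratio over buffer wells lacking compound which define 0%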", "settings": "Fluo4 calcium fluorescence, at 10 µM; active compounds read high", "values": [{"smiles": "CCOc1ccccc1OCC(=O)Nc1cc(S(=O)(=O)N2CCCCC2)ccc1N1CCN(CC)CC1", "activation": "195% (active)"}, {"smiles": "Cc1onc(-c2c(F)cccc2Cl)c1C(=O)N1CCN(c2ncc(Br)cn2)CC1", "activation": "109% (active)"}, {"smiles": "CCOC(=O)C1=NN(C(=O)c2ccc(C)cc2)C(O)(c2ccc(Cl)cc2)C1", "note": "(stereo not given)", "activation": "98% (active)"}, {"smiles": "COc1ccc(/C=C/CN2CCCC(C(=O)c3ccc(OC)c(F)c3)C2)cc1", "note": "(stereo not given)", "outcome": "inactive"}, {"smiles": "NCCSc1c(-c2ccc(Cl)cc2)[nH]c2ccccc12", "activation": "116% (active)"}, {"smiles": "COc1ccc(C(CNC(=O)c2cccc(NS(=O)(=O)c3ccc(C)c(F)c3)c2)N(C)C)cc1", "note": "(stereo not given)", "activation": "135% (active)"}, {"smiles": "CCCOc1ccc(C(=O)NNC(=S)NC(=O)c2cccs2)cc1", "activation": "104% (active)"}, {"smiles": "CCOC(=O)C1CCCN(C(c2ccccn2)c2c(C)[nH]c3ccccc23)C1", "note": "(stereo not given)", "activation": "208% (active)"}, {"smiles": "Cc1ccc(NS(=O)(=O)c2ccc(C(=O)N3CC(C)CC(C)C3)cc2)cc1", "note": "(stereo not given)", "activation": "103% (active)"}, {"smiles": "COC(=O)C1=NN(C(=O)c2cccc(Br)c2)C(O)(c2ccc(Cl)cc2)C1", "note": "(stereo not given)", "activation": "121% (active)"}, {"smiles": "Cc1cc(C)c(CN2CCN(Cc3ccc(C)o3)C(CCO)C2)c(-n2cccn2)c1", "note": "(stereo not given)", "activation": "75% (active)"}, {"smiles": "CCOc1ccc2ncc(C(=O)c3ccc(OC)cc3)c(N3CCN(CC)CC3)c2c1", "activation": "196% (active)"}, {"smiles": "CC(C)(C)c1cc(CCC(=O)NNC(=S)NC(=O)c2ccccc2)cc(C(C)(C)C)c1O", "activation": "150% (active)"}, {"smiles": "COc1ccccc1C(=O)NNC(=S)NC(=O)c1sc2ccccc2c1Cl", "outcome": "inactive"}, {"smiles": "O=C1CC(O)(C(F)(F)F)Oc2c1ccc1ccccc21", "note": "(stereo not given)", "activation": "216% (active)"}, {"smiles": "CCCc1ccc(OCC(=O)NNC(=S)NC(=O)c2ccco2)cc1", "outcome": "inactive"}, {"smiles": "Cc1ccccc1OCC(=O)NNC(=S)NC(=O)c1ccco1", "activation": "103% (active)"}, {"smiles": "CCCOc1ccc(C(=O)NC(=S)NNC(=O)c2c(-c3ccccc3)noc2C)cc1", "activation": "107% (active)"}, {"smiles": "Cc1cc(OCCCn2ccnc2)cc(C)c1Cl", "activation": "67% (active)"}, {"smiles": "CCN1CCN(c2c(S(=O)(=O)c3ccc(C)c(C)c3)cnc3ccc(F)cc23)CC1", "activation": "106% (active)"}, {"smiles": "Cc1cccc(C(=O)NC(=S)NNC(=O)c2cccs2)c1", "activation": "226% (active)"}, {"smiles": "Cc1ccc(C)c(-n2cc(CNCCc3cnccn3)c(-c3ccccc3)n2)c1", "activation": "152% (active)"}, {"smiles": "Cc1ccc2c(C)c(C(=O)N(Cc3cccs3)C3CCS(=O)(=O)C3)oc2c1", "note": "(stereo not given)", "outcome": "inactive"}, {"smiles": "CC(C)(C)c1ccc(C(=O)NC(=S)NNC(=O)c2cccs2)cc1", "activation": "226% (active)"}, {"smiles": "CCCCN(CC)CCCNC(=O)Cn1nc(Cc2ccncc2)c2ccccc2c1=O", "activation": "162% (active)"}]}]}
